The list is not random: actives were taken first. Their share in the collection is about 2.1%.
Abeta rescue = restores growth of yeast expressing A-beta42 peptide. actives 0.063% (n = 410,000). AID 1347071. Potency, µM (highest dose often 46.1 µM), hits mostly activators. yeast expressing A-beta42, growth rescue, OD600, 48 h; response scale: 0% DMSO, 100% iron-clioquinol control; also: nearly all actives have a fitted effect of over 55% in size
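Growth rescue measured by 600 nm absorbance after 48 h yeast culture at 30 C with compound. Values normalized between DMSO and an equimolar ferric chloride plus clioquinol control.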
aSyn rescue = alpha-synuclein toxicity inhibition in yeast. Yeast expressing alpha-synuclein, growth rescue, BacTiter-Glo, 24 h. Potency, µM (series often up to 46.1 µM), for inactives: top-dose growth rescue (activation), usual class: activators. actives 0.14% (n = 370,000). AID 652106; also: % of control where 0% means no effect; nearly all actives have a fitted effect of over 65% in size
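Screening used galactose-induced yeast with toxic alpha-synuclein levels, exposed to compound for 24 hr at 30 deg C. Cell growth, read with BacTiter-Glo luminescence, gave the measured signal.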
FUS suppressor = rescues growth of FUS-expressing yeast; S. cerevisiae FUS-expressing, growth rescue, OD600, 24 h; Potency, µM (highest dose often 76.6 µM), hits mostly activators; actives 0.24% (n = 390,000); AID 1347120;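 also: plate controls were DMSO vehicle for no effect and reference control for full effect; nearly all actives have a fitted effect of over 55% in size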
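Galactose (2%) drives FUS expression in yeast precultured in raffinose; seeding density OD 0.005. Test compounds incubated 24hr at 30C and 99% humidity before absorbance at 600 nm was measured.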
TDP-43 yeast inh = TDP-43 toxicity inhibition in yeast; Potency, µM (highest dose often 46.1 µM), without a hit: at the highest dose growth rescue (activation), usual class: activators; actives 1.8% (n = 410,000); TDP-43 expressing yeast growth rescue, BacTiter-Glo, 24 h; AID 652104; also: % of control where 0% means no effect; nearly all actives have a fitted effect of over 50% in size
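Cell-based yeast growth screen: TDP-43 expression induced in galactose, inoculum OD600=0.02 after raffinose pregrowth to mid-log. Read-out BacTiter-Glo luminescence at 24 hr, 30 deg C; inhibition of toxicity seen as signal increase.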
The depositor's hits bear a star. Calls follow the shape of the dose curve; as a rule, active = well fitted curve in the direction sought with a large enough effect; inconclusive = small, poorly fitted or top-dose-only effect, or another doubt; inactive = no such curve, though single readings can be large; an effect the other way counts as inactive or inconclusive. Potency is read from the fitted curve at half-maximal effect.

For CCCCC(CC)CNC(=O)c1[nH]c(C)c(C(C)=O)c1C (stereo not given) the results were Abeta rescue inactive, aSyn rescue -1.2%, FUS suppressor inactive and TDP-43 yeast inh 12.6µM*.
`Cc1cccc(Cn2cc(C(=O)Nc3cc(F)ccc3F)ccc2=O)c1` gave Abeta rescue inconclusive, aSyn rescue inconclusive, FUS suppressor inconclusive and TDP-43 yeast inh 22.4µM*.
Screening CC(C)(C)c1ccc2c(c1)OC(C(=O)N/N=C\c1ccc(-c3cccc(C(=O)O)c3)o1)CO2 (stereo not given) returned Abeta rescue inactive, aSyn rescue 0.3%, FUS suppressor inconclusive and TDP-43 yeast inh 3.1%.
O=S(=O)(CC1NCc2ccccc21)NC1CCCC1 (stereo not given) was read as FUS suppressor inactive.
COc1ccc(CNC(=O)COCc2cc(-c3ccc4c(c3)OCO4)on2)cc1 was read as Abeta rescue inactive, FUS suppressor inactive and TDP-43 yeast inh 23.9%.
Screening O=C(Nc1cccc(NC(=O)c2cccnc2Cl)c1)c1ccco1 returned Abeta rescue inactive, aSyn rescue -7.9%, FUS suppressor inactive and TDP-43 yeast inh -1.0%.
For O=C(CC1C(=O)OCCN1Cc1ccccc1)Nc1cccc(Cl)c1 (stereo not given) the results were Abeta rescue inactive, FUS suppressor inactive and TDP-43 yeast inh 17.8µM*.
Screening O=C(Nc1nc2cc3c(cc2s1)OCO3)C1CCCCC1 returned Abeta rescue inactive, aSyn rescue -4.1%, FUS suppressor inactive and TDP-43 yeast inh 7.5%.
CN(Cc1ccccc1)C(=O)OCc1cn(Cc2cccc(C(F)(F)F)c2)nn1 was read as FUS suppressor inactive.
For O=C(NCc1ccc(F)cc1)C(c1ccccc1)c1ccccc1 the results were Abeta rescue inactive, aSyn rescue -0.7%, FUS suppressor inactive and TDP-43 yeast inh 24.1%.
Screening Cc1cccc2sc(N(Cc3cccnc3)C(=O)C3CCCCC3)nc12 returned Abeta rescue inactive, FUS suppressor inactive and TDP-43 yeast inh 3.55µM*.
Screening O=C(O)c1ccc(NCCC2=CCCCC2)c([N+](=O)[O-])c1 returned Abeta rescue inactive, aSyn rescue 0.7%, FUS suppressor inactive and TDP-43 yeast inh 15.8µM*.
Screening COc1cc(S(=O)(=O)NCc2ccc3c(c2)OCO3)c(OC)cc1C returned Abeta rescue inactive, aSyn rescue 7.5%, FUS suppressor inactive and TDP-43 yeast inh inconclusive.
`CC(C)(C)OC(=O)NCCc1nnc(SCc2cccc(Cl)c2)o1` gave Abeta rescue inactive, aSyn rescue -1.3%, FUS suppressor inactive and TDP-43 yeast inh 15.5%.
Screening CCCCOc1cccc(C(=O)NC(=S)Nc2cccnc2)c1 returned Abeta rescue inactive, aSyn rescue -0.7% and TDP-43 yeast inh 25.1µM*.
For N/C(=N\OC(=O)c1ccc(Cl)cc1Cl)c1ccncc1 the results were Abeta rescue inactive, aSyn rescue -7.5%, FUS suppressor inactive and TDP-43 yeast inh 20.1%.
Screening Brc1ccc[n+](CCC2CCCCC2)c1 returned aSyn rescue 2.2%.
Screening N/C(Cc1ccc([N+](=O)[O-])cc1)=N\OC(=O)c1ccc([N+](=O)[O-])cc1 returned Abeta rescue inactive, aSyn rescue 0.4% and TDP-43 yeast inh 17.8µM*.
Cn1cccc1C(=O)OCC(=O)Nc1cc(C(C)(C)C)nn1-c1ccccc1 was read as Abeta rescue inactive, aSyn rescue 6.6%, FUS suppressor inactive and TDP-43 yeast inh 35.5µM*.
Cc1nc2ccc(NC(=O)Cc3ccc4c(c3)OCCO4)cc2s1 was read as Abeta rescue inactive, aSyn rescue -49.1% and TDP-43 yeast inh 3.55µM*.
c1ccc(-c2ccnc3nc(N4CCN(c5ccccc5)CC4)nn23)cc1 was read as Abeta rescue inactive, aSyn rescue 8.2%, FUS suppressor inactive and TDP-43 yeast inh 12.6µM*.
`O=C(COc1ccc(Cl)cc1)NCCSCc1ccccc1Cl` gave Abeta rescue inactive, aSyn rescue 2.4%, FUS suppressor inactive and TDP-43 yeast inh 25.1µM*.
CCOC(=O)C1CCN(S(=O)(=O)c2cc(-c3cc(C)no3)ccc2C)CC1 was read as Abeta rescue inactive, FUS suppressor inactive and TDP-43 yeast inh 25.8%.
Screening COC(=O)[C@]12C[C@H](CC(=O)NCCCCc3ccccc3)C(=O)N(Cc3cccc4ccccc34)C1=C[C@H](COCc1ccccc1)O[C@@H]2C returned FUS suppressor inactive.
O=C1C=C(c2cccc(CO)c2)C[C@@H](c2ccc3c(c2)OCO3)C1 was read as Abeta rescue inactive, aSyn rescue 2.7%, FUS suppressor inactive and TDP-43 yeast inh 20µM*.
For COC(=O)C1=C(O)CSC1=Nc1ccc(C)cc1 the results were Abeta rescue inactive, aSyn rescue 9.1% and TDP-43 yeast inh 15.8µM*.
For Cn1ncc2c(NCc3ccccc3)nc(NCCCO)nc21 the results were Abeta rescue inactive, aSyn rescue -7.8%, FUS suppressor inactive and TDP-43 yeast inh 10.4%.
`Cc1ccc(NC(=O)c2nnn(CC(=O)Nc3ccc4c(c3)OCO4)c2N)cc1C` gave Abeta rescue inactive, aSyn rescue 13.3%, FUS suppressor inactive and TDP-43 yeast inh 1.4%.
`COc1ccc2nc3oc(C(=O)N4CC(C)CC(C)C4)cc3cc2c1` (stereo not given) gave Abeta rescue inactive, aSyn rescue 7.8%, FUS suppressor inactive and TDP-43 yeast inh 12.6µM*.
For CN1C(=O)c2cc(NC(=O)Nc3ccccc3)ccc2OC[C@H]2O[C@@H](CC(=O)Nc3cc(F)ccc3F)CC[C@@H]21 the results were FUS suppressor inactive.
O=C(COC(=O)C1CCN(c2ccc(C(F)(F)F)cn2)CC1)NCc1cccc(Cl)c1 was read as Abeta rescue inactive, aSyn rescue -18.5%, FUS suppressor inactive and TDP-43 yeast inh inconclusive.
COc1ccccc1NC(=O)Cn1nc(-c2ccc(Cl)cc2)c2ccccc2c1=O was read as Abeta rescue inactive, aSyn rescue 15.3%, FUS suppressor inactive and TDP-43 yeast inh 28.1%.
Screening CCOc1cc2c(cc1/C=C/C(=O)O)OC(C)C2 (stereo not given) returned Abeta rescue inactive, aSyn rescue -9.6%, FUS suppressor inactive and TDP-43 yeast inh 22.4µM*.
For CC(C)OC(=O)C(C(=O)C(F)(F)F)c1cc(NS(=O)(=O)c2ccc3ccccc3c2)c2ccccc2c1O (stereo not given) the results were Abeta rescue inactive, aSyn rescue -33.9%, FUS suppressor 10µM* and TDP-43 yeast inh -64.1%.
For CCN1CCOC(=O)C1CC(=O)Nc1cccc(OC)c1 (stereo not given) the results were Abeta rescue inactive, FUS suppressor inactive and TDP-43 yeast inh inconclusive.
Screening COc1ccc(-c2nc(C)c(CCNC(=O)c3c(F)cccc3F)s2)cc1 returned Abeta rescue inactive, aSyn rescue -0.8%, FUS suppressor inactive and TDP-43 yeast inh 10µM*.
